Records with an inconclusive call do not appear. Activity calls are given as the source filed them. Calls come from the whole dose curve; as a rule, active = well fitted activation curve with a large enough effect in the main read-out, with a control signal flat (not every such curve was filed as active); inconclusive = small, poorly fitted or top-dose-only effect, or effect the other way, or a change in a side signal; inactive = flat fitted curve, though single readings scatter.
What follows are compounds tested against 3',5'-cyclic-AMP phosphodiesterase 4B (Homo sapiens) (UniProt Q07343) (assay: qHTS Assay for Inhibitors of PDE-IV (AID 607; note: % of control where 0% means no effect)). Details: HEK293 ACTOne CNG channel cells, membrane potential fluorescence; series mostly up to 22.9 µM; activation (PDE inhibition): at the top concentration.
Chain of 3',5'-cyclic-AMP phosphodiesterase 4B (Homo sapiens) (Q07343 whole entry, looked up): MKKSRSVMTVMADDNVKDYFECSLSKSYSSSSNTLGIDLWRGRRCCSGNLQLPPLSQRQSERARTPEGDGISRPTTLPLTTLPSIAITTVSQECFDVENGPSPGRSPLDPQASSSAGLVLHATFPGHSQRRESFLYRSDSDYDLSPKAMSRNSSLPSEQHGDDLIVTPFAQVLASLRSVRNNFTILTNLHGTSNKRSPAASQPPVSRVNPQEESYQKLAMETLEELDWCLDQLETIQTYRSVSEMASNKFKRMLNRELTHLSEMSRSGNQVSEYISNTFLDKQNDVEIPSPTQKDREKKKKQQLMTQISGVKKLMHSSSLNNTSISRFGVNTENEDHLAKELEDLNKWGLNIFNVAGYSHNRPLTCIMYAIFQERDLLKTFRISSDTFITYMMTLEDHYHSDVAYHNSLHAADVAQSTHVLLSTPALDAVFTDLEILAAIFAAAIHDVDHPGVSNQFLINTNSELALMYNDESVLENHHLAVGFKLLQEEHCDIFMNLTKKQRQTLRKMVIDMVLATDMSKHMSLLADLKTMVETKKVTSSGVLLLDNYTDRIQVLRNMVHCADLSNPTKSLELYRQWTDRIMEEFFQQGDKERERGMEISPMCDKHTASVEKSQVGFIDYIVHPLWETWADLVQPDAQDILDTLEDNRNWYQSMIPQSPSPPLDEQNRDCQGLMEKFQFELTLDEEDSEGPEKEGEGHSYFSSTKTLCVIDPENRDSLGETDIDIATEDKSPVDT
In short: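 The readout is membrane depolarisation from a cAMP-sensing CNG channel, detected with a potential dye at ex 535/em 590. Cells were HEK293-derived (endogenous PDE-IV) at 1000 cells/well, titrated up to 22.9 uM final.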

Activation (PDE inhibition), inactive:
CC(=O)NCCNc1nc(-c2cccc(NS(C)(=O)=O)c2)nc2ccccc12 18.3%, Cc1noc(C)c1-c1nccc(NCCN2CCOCC2)n1 5.23%, Cc1cnc(CNc2ccnc(-c3cccc(NS(C)(=O)=O)c3)n2)cn1 -6.62%, COc1cccc(Cn2c(=O)c(-c3cccc(C#N)c3)nc3cnc(N4CCOCC4)nc32)c1 -9.92%, CN(C)C(=O)c1ccc(-c2cncnc2-n2ccnc2)cc1 7.59%, COc1ccccc1-c1cc(NCc2cnc(C)cn2)ncn1 0.569%, CNc1nc(-c2cccc(C#N)c2)nc2ccccc12 7%, COCCNc1nc(-c2c(C)noc2C)nc2ccccc12 -9.17%, CN(C)C(=O)c1ccc(-c2ccc3ncnc(N4CCOCC4)c3c2)cc1 26.6%, COc1ccccc1CNc1ccnc(-c2ccccc2Cl)n1 11%, Cc1noc(C)c1-c1nc(NC2CC2)c2ccccc2n1 6.94%, COc1cccc(Nc2ncc3ncc(=O)n(C[C@H]4CCCO4)c3n2)c1 19.8%, Cn1cc(-c2nc3cncnc3n(C3CC3)c2=O)c2ccccc21 5.21%, COc1ccc(-c2nc3cnc(OCc4ccccc4)nc3n(CCC#N)c2=O)cc1 3.61%, COc1ccc2[nH]cc(CCNc3ccnc(-c4ccc(N(C)C)cc4)n3)c2c1 -5.89%, Cn1cc(-c2nc3cncnc3n(Cc3ccccc3Cl)c2=O)c2ccccc21 -3.53%, COc1cccc(-c2cc(NCc3cnc(C)cn3)ncn2)c1 15.3%, COc1ccc(Oc2ncc3nc(-c4ccc(F)cc4)c(=O)n(Cc4cccs4)c3n2)cc1 -8.64%, COc1ccc2[nH]cc(CCNc3ncncc3-c3cccnc3)c2c1 1.08%, CS(=O)(=O)Nc1cccc(-c2cc(Nc3ccccc3)ncn2)c1 26.5%, COc1ccccc1CNc1cc(-c2ccccc2OC)ncn1 -1.12%, CNc1nc(-c2ccc(C(=O)N(C)C)cc2)nc2ccccc12 -5.59%, CN(C)C(=O)c1ccc(-c2nccc(-n3ccnc3)n2)cc1 3.5%, Cc1cnc(CNc2cc(-c3ccccc3Cl)ncn2)cn1 23.7%, CN(Cc1ccco1)c1cc(-c2cccc(C#N)c2)ncn1 5.81%, Cc1ccccc1-c1nc(N(C)C)c2ccccc2n1 22.9%, Cc1noc(C)c1-c1nccc(NCc2ccccc2)n1 11.3%, Cc1cnc(CNc2cc(-c3ccccc3C(F)(F)F)ncn2)cn1 -0.111%, CN(C)C(=O)c1ccc(-c2ccc3ncnc(N4CCNCC4)c3c2)cc1 -10.7%, COc1cccc(-c2cc(NCc3cccnc3)ncn2)c1 17.7%, COc1ccc2[nH]cc(CCNc3ccnc(-c4ccc5c(c4)OCO5)n3)c2c1 -10.8%, Cn1c(=O)c(-c2cc(F)cc(F)c2)nc2cncnc21 3.95%, COc1cccc(-c2cncnc2NCc2cnc(C)cn2)c1 25.2%, COc1ccccc1-c1nc(NCCN2CCOCC2)c2ccccc2n1 14.3%, Cc1cnc(CNc2cc(-c3cccnc3)ncn2)cn1 0.345%, Cc1cnc(CNc2cc(-c3ccccc3C)ncn2)cn1 9.37%
